Measured values from PubChem BioAssay AID1987 (The Scripps Research Institute Molecular Screening Center, 2009).
Screen size: about 320,000 compounds; about 560 (0.17%) were called active. What follows is part of a selection rich in actives, with near analogues and random picks from the rest. A number with no mark means an inactive call.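 The calls were made as follows: active = inhibition above the campaign's mean inhibition across all tested compounds plus 3 SD (cut at about 9.5% in these data); inactive = the rest.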

Each compound was assayed against Serine/threonine-protein phosphatase 5 (Homo sapiens) (UniProt P53041) (assay: PP5 phosphatase inhibitors, primary screen, biochemical, fluorescence (AID 1987;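 also: 0% = DMSO only and 100% = 100 µM cantharidin control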)). Conditions: purified PP5c, OMFP substrate fluorescence; at 6.7 µM; hits give high values.
Serine/threonine-protein phosphatase 5 (Homo sapiens), sequence (P53041 whole entry, looked up): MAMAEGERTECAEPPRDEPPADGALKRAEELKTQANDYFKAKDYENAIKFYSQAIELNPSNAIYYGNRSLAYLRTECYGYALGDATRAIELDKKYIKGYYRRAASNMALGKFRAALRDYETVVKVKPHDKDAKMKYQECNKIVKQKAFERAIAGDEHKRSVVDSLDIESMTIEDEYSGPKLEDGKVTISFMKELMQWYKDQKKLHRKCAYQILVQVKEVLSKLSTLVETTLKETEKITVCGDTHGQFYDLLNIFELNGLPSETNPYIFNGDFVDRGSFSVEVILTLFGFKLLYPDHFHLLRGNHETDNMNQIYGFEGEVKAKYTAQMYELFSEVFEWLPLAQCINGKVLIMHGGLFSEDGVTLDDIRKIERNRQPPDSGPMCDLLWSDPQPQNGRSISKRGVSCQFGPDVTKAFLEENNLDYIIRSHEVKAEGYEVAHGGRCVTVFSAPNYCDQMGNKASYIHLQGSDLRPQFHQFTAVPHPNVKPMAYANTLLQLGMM
With `COc1ccc(CNC(=O)C2(CC3CC(c4ccccc4)=NO3)CCN(C(=O)c3cccc(O)c3)CC2)cc1` (stereo not given) the inhibition was 0.71%.
`O=C(OCc1cn(-c2ccc(Cl)c(Cl)c2)nn1)c1ccccc1Cl` showed an inhibition of 1.67%.
In the case of `Cc1cc(C)n(-c2nnc(N3CCN(c4ccccc4)CC3)nn2)n1`, the inhibition is reported as -0.74%.
Work on `Cc1ccc(CCN2CC(C(=O)O)CC2=O)cc1` (stereo not given) yielded an inhibition of 5.13%.
In the case of `Cn1ccnc1SCC(=O)Nc1ccc2c(c1)OCCO2`, the inhibition is reported as 2.87%.
In the case of `Cc1cc(C(=O)COc2ccc(Br)cc2F)c(C)n1C1CC1`, the inhibition is reported as -1.78%.
For `O=[N+]([O-])c1cc([N+](=O)[O-])c2cccnc2c1O`, the inhibition was 2%.
`Cc1cccc(S(=O)(=O)N2CN(CC3CCCO3)c3nc4ccccc4nc32)c1` (stereo not given) showed an inhibition of 3.91%.
`COc1cc(/C=C2/SC(=S)N(Cc3ccccc3)C2=O)cc(OC)c1O` was tested, and the inhibition was 10.8% (active).
Work on `O=C1[C@H]2[C@@H](c3ccc(Cl)cc3)N3C(=O)N(c4cccc(F)c4)C(=O)[C@@]3(Cc3ccccc3)[C@H]2C(=O)N1C1CCCCC1` yielded an inhibition of 2.69%.
`CCOC(=O)Nc1ccc2c(c1)N(C(=O)CCCl)c1ccccc1[S@]2=O` was tested, and the inhibition was -0.16%.
With `O=c1ccc2c(-c3ccccc3S(=O)(=O)O)c3ccc(O)c(O)c3oc-2c1O` the inhibition was 9.92% (active).
`N#Cc1c(-c2ccccc2)cc(-c2ccccc2)nc1SCC(=O)O` was tested, and the inhibition was -0.23%.
With `O=C(O)C1CCC(CNS(=O)(=O)c2ccc(Br)cc2)CC1` (stereo not given) the inhibition was -2.97%.
Compound `CCC(C(=O)NCCC(C)C)N(Cc1ccccc1Cl)C(=O)c1snc(C(N)=O)c1N` (stereo not given) has an inhibition of -2.16%.
`CCCCn1c(N)c(N(CCC(C)C)C(=O)COC(=O)c2cccnc2OCC)c(=O)[nH]c1=O` showed an inhibition of 0.18%.
Work on `COC(=O)C1(C)CC1(c1ccccc1)c1ccccc1` (stereo not given) yielded an inhibition of 3.86%.
Compound `N#Cc1ccc(CN2CCN(CC(=O)Nc3ccccc3C(=O)NC3CC3)CC2)cc1` has an inhibition of -0.41%.
Compound `C=C(C)CNc1cc(S(=O)(=O)N2CCOCC2)ccc1Oc1ccccc1` has an inhibition of 4.3%.
`O=C1C=C(c2cccc(Br)c2)C[C@@H](c2ccc(F)cc2)C1` showed an inhibition of 2.74%.
In the case of `Cc1nnc(SCc2nc3ccccc3nc2C)s1`, the inhibition is reported as 12.1% (active).
In the case of `Cn1c(N)c(C(=O)COC(=O)COc2ccc(Cl)cc2)c(=O)n(C)c1=O`, the inhibition is reported as 1%.
`CC(=O)N1CCOc2ccc(S(=O)(=O)N3CCC(C(=O)Nc4ccccc4F)CC3)cc21` was tested, and the inhibition was -2.25%.
Work on `Cc1ccc(NC2=NC(c3ccccc3)n3c(nc(C)cc3=O)N2)cc1` (stereo not given) yielded an inhibition of 0.48%.
`CCN1CCN(CCNC(=O)c2ccc(/C=C3/Sc4ccccc4N(Cc4cccc(C)c4)C3=O)cc2)CC1` was tested, and the inhibition was 10.1% (active).
Work on `CCOC(=O)C1=C(CC)OC(N)=C(C#N)C1c1ccc(F)cc1F` (stereo not given) yielded an inhibition of -1.28%.
In the case of `O=C(NCCCN1CCCCCC1)C1CC(=O)N(C2CCCC2)C1` (stereo not given), the inhibition is reported as 0.05%.
With `CC(C)Oc1ccc(C(CC(=O)N2CCOCC2)C(C)C)cc1` (stereo not given) the inhibition was 0.66%.
`COc1cccc(OCc2nnc3n2N=C(c2ccccc2)C(CC(=O)O)S3)c1` (stereo not given) showed an inhibition of -0.47%.
Compound `CC(C)(C)S(=O)(=O)c1ccccc1-c1noc(-c2ccccc2)c1C(N)=O` has an inhibition of -0.76%.
`CC(=O)NCc1ccc(S(=O)(=O)NC2CCN(Cc3ccccc3)CC2)cc1` showed an inhibition of 2.13%.
With `CN(C(=O)Nc1ccc(Cl)cc1)n1cnc2ccccc2c1=O` the inhibition was -2.44%.
`CC(C)(C)NC(=O)c1cccc(NC(=O)Cc2ccc(Br)cc2)c1` was tested, and the inhibition was 3.17%.
With `N#CCc1c(C#N)c(N)nc(N2CCCC2)c1C#N` the inhibition was 2.12%.
`CN1CCN(CCCNC(=O)c2ccc(/C=C3\Oc4ccccc4N(Cc4ccc(Cl)cc4)C3=O)cc2)CC1` was tested, and the inhibition was 4.83%.
`C=CCc1ccccc1OCC(O)CN1CCN(CCO)CC1` (stereo not given) was tested, and the inhibition was 0.89%.
For `O=C(COc1ccccc1)Nc1ccc(F)cc1`, the inhibition was 0.71%.
With `CC(=O)Nc1ccccc1OC(C)C(=O)N1CCC(C)CC1` (stereo not given) the inhibition was -1.03%.
With `COc1ccc(-n2nnnc2SCc2nc(N)nc(N3CCOCC3)n2)cc1` the inhibition was 0.58%.
`CCCCN(C(=O)c1ccc(OC(F)(F)F)cc1)c1c(N)n(CCC)c(=O)[nH]c1=O` gave an inhibition of 2.07%.
With `CCc1nnc(NC(=O)c2cc(S(=O)(=O)N3CCCCC3)ccc2C)s1` the inhibition was 3.35%.
With `Cc1cccc(NC(=O)c2cccc(C(=O)Nc3cccc(C)c3C)n2)c1C` the inhibition was -0.92%.
`CCCn1c(C)cc(/C=C(\C#N)C(=O)OCC(=O)Nc2cc(OC)c(OC)c(OC)c2)c1C` showed an inhibition of 0.54%.
In the case of `CC(C(=O)c1ccc(-c2ccccc2)cc1)[n+]1cccc(Br)c1` (stereo not given), the inhibition is reported as 0.21%.
For `CC(C)(C)C(=O)NNC(=O)c1ccc(Oc2cc(Cl)cc(Cl)c2)o1`, the inhibition was -2.8%.
`O=Cc1cn(-c2ccccc2)nc1-c1ccccn1` showed an inhibition of 0.89%.
Work on `CCN(CC(=O)NC1CCS(=O)(=O)C1)c1nc(-c2cccnc2)nc2ccccc12` (stereo not given) yielded an inhibition of -1.12%.
In the case of `CC1(c2cccc([N+](=O)[O-])c2)CC(C)(C)N(C(=O)c2ccccc2)c2ccccc21` (stereo not given), the inhibition is reported as 3.32%.
In the case of `O=C1Oc2ccccc2C(=O)/C1=C/c1ccccc1O`, the inhibition is reported as 4.64%.
With `CN(C)c1nc(N)nc(CSc2nnnn2-c2cccc3ccccc23)n1` the inhibition was 11.6% (active).
`CC(C)c1cc(CN2CCOCC2)cc(C(C)C)c1O` was tested, and the inhibition was 1.58%.
`CSCC[C@H](NC(=O)N1CCn2c1nc1ccccc12)C(=O)NCc1ccc2c(c1)OCO2` showed an inhibition of -0.3%.
Compound `COc1ccc(S(=O)(=O)N2CCOCC2)cc1NC(=O)CC1CC2CCC1C2` (stereo not given) has an inhibition of -2.65%.
`COc1ccc(NC(=O)CSc2nncc(=O)n2N)cc1OC` was tested, and the inhibition was 2.92%.
`COc1cccc(NC(=O)Nc2nnc(N3CCCCC3C)s2)c1` (stereo not given) showed an inhibition of 3.58%.
With `Cc1ccc(-n2nc(-c3ccco3)cc2C(=O)NCc2cccnc2)cc1` the inhibition was 2.97%.
Compound `O=C(Nc1ccccc1F)C1C2C=CC3(O2)C1C(=O)N(c1cccnc1)C3C(=O)NC1CCCCC1` (stereo not given) has an inhibition of 2.73%.
Compound `O=c1[nH]c(-c2ccccc2)c(-c2ccccc2)[nH]1` has an inhibition of 0.4%.
In the case of `CCCN(CCC)S(=O)(=O)c1ccc(C(=O)N2CC3CCC(CC3)C2)cc1`, the inhibition is reported as 2.42%.
Work on `COc1ccc(/C=C2\SC(=S)N(CCCC(=O)NC3CCCC3)C2=O)cc1OC` yielded an inhibition of -4.92%.
Compound `CC(C)CN(C(=O)Cn1c(=O)cnc2ccccc21)C1CCS(=O)(=O)C1` (stereo not given) has an inhibition of -1.01%.
Compound `CCn1c(C)nc2c1C(=O)c1ccccc1C2=O` has an inhibition of -1.27%.
Work on `CN(c1ccc(OCC(=O)O)cc1)S(=O)(=O)c1ccc2ccccc2c1` yielded an inhibition of 1%.
`N#C/C=C\Oc1ccc(Cl)cc1N` gave an inhibition of -0.64%.
In the case of `CCN(CC)C(=O)CSc1nnc(CNc2ccc(F)cc2)n1Cc1ccco1`, the inhibition is reported as 3.87%.
`CC(C)(C)N1C(=O)[C@H]2[C@@H](c3ccc(Br)cc3)N3C(=O)N(c4cccc(Cl)c4)C(=O)[C@@]3(C)[C@H]2C1=O` was tested, and the inhibition was 5.22%.
With `Cc1ccccc1C(=O)NCC(c1ccco1)N1CCc2ccccc21` (stereo not given) the inhibition was -0.08%.
With `COc1ccccc1C(=O)NCCC(=O)N(C)Cc1cccnc1` the inhibition was 0.46%.
Work on `Cc1cccc(N(C)C(=O)CN2C(=O)COc3ccc(S(=O)(=O)N4CCCCCC4)cc32)c1` yielded an inhibition of 5.32%.
`COc1ccc(OC)c(C(=O)c2ccc(C(=O)O)cc2)c1` was tested, and the inhibition was 10.3% (active).
For `COc1ccc(/C=C2\SC(=S)N(CCC(=O)Nc3cccc(C(=O)O)c3)C2=O)cc1OC`, the inhibition was 0.86%.
`CC(C)CCn1cnc2c1c(=O)n(CC(=O)NC(N)=O)c(=O)n2Cc1ccccc1` gave an inhibition of 1.52%.
`CN(c1ccccc1)S(=O)(=O)c1ccc(NC(=O)COc2ccccc2)cc1` was tested, and the inhibition was 10.2% (active).
`N#Cc1c(N2CCCCC2)nc(N)c2c(N)nc(SCC(=O)O)cc12` was tested, and the inhibition was 12.7% (active).
`CC(NC(=O)c1cc2cc(Cl)ccc2oc1=N)c1ccccc1` (stereo not given) gave an inhibition of 2.37%.
In the case of `Cc1ccc(Cl)cc1NC(=O)CN1CCN(S(=O)(=O)N2CCOCC2)CC1`, the inhibition is reported as 0.83%.
In the case of `CC1CCCCC1NC(=O)C1CCCN1S(=O)(=O)c1cccc2nsnc12` (stereo not given), the inhibition is reported as -5.55%.
For `CC(C)OC(=O)c1cc(NC(=O)C2C3CCC(O3)C2C(=O)O)cc(C(=O)OC(C)C)c1` (stereo not given), the inhibition was 55.6% (active).
`O=C(NCCCN1CCOCC1)c1ccc2c(c1)N(Cc1cccc(F)c1)C(=O)c1ccccc1S2` gave an inhibition of -0.03%.
`CCN(C(=O)COc1ccc(C(=O)c2ccccc2)cc1)c1ccccc1` gave an inhibition of 0.04%.
For `O=C(C1=C[C@H](c2ccc(C(F)(F)F)cc2)C[C@H](OCc2ccc(CO)cc2)O1)N1CCN(Cc2ccccc2)CC1`, the inhibition was 9.64% (active).
`CCC(C(=O)Nc1ncccn1)(C(F)(F)F)C(F)(F)F` gave an inhibition of -2.46%.
Compound `COc1ccc(N(CC(=O)NC2CCCC2)C(=O)CS(=O)CC(=O)Nc2ccc3c(c2)OCO3)cc1` (stereo not given) has an inhibition of 0.8%.
For `O=[N+]([O-])c1cccc2ncccc12`, the inhibition was 10.4% (active).
`N#Cc1c(-c2ccccc2)c(-c2ccccc2)n[nH]c1=O` gave an inhibition of -1.11%.
Compound `COc1cccc(NC(=S)C(C#N)=C2N(C)c3ccccc3N2C)c1` has an inhibition of 3.32%.
Compound `Cc1cccc(CCNC(=O)Cn2ncc3c([nH]c4ccc(C)cc43)c2=O)c1` has an inhibition of -2.46%.
For `O=C(O)c1n[nH]nc1-c1ccccc1`, the inhibition was 50.7% (active).
Work on `Cn1c(Cc2cccc3ccccc23)nnc1SCC(=O)N1CCN(c2cccc(Cl)c2)CC1` yielded an inhibition of 3.02%.
With `COc1ccc2c(c1)C(=O)Nc1cc(Cl)ccc1N2` the inhibition was -0.62%.
